Results on five molecules are retold here after PubChem BioAssay.

Experiment [1] can be described thus: small molecules captured by biotinylated probe aFSTL3 – biochemical, small-molecule microarray, fluorescence 635/667, stem cell growth factor project, primary screen (AID 1064).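 Note: measures binding of the biotinylated anti-FSTL3 antibody to printed compounds.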 Conditions: higher = more signal.
Experiment [2] in a line: binders from COS7 lysate, DM2A8 probe, primary screen, torsin A project, cell lysate, small-molecule microarray, fluorescence 635/667 (AID 1065). Conditions: higher = more signal, COS7 lysate expressing mutant human TOR1A.
Experiment [3] in a line: small molecules captured by biotinylated probe aFGF2 – biochemical, small-molecule microarray, fluorescence 635/667, stem cell growth factor project, primary screen (AID 1067).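 Note: measures binding of biotinylated aFGF2 protein to printed compounds on slides; z-score merges feature fluorescence and signal-to-noise across triplicate slides.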 Conditions: higher = more signal.
Experiment [4] can be described thus: small molecules captured by biotinylated probe aFGF10 – biochemical, small-molecule microarray, fluorescence 635/667, stem cell growth factor project, primary screen (AID 1071).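 Note: score merges 667 nm spot intensity and signal to noise from triplicate slides.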 Conditions: higher = more signal.
The target of experiment [5] is Neurogenic locus notch homolog protein 2 (Homo sapiens) (UniProt Q04721). In words: small molecules binding Notch2 protein – biochemical, small-molecule microarray, 635 nm fluorescence, stem cell growth factors, primary screen (AID 1073). To be noted: higher = more signal.
For experiment [6], the target named is Pro-neuregulin-1, membrane-bound isoform (Homo sapiens) (UniProt Q02297). In words: small molecules binding neuregulin-1 protein – biochemical, small-molecule microarray, fluorescence 635/667, psychiatric disease protein project, primary screen (AID 1075).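 Note: score combines 667 nm spot fluorescence with signal to noise.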 Conditions: NRG1 binding, 635 nm fluorescence, higher = more signal.
Experiment [7] relates to Neuregulin-1 EGF-like domain. In words: small molecules binding NRG1 EGF domain – biochemical, small-molecule microarray, 635 nm fluorescence, primary screen (AID 1081).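 Note: binding of the protein to compounds printed on small-molecule microarray slides.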 Conditions: higher = more signal.
Experiment [8] is described as follows: FRG1 expression reporter modulators in myotubes – cell-based, C2C12 myotubes, firefly/Renilla luciferase, luminescence, FRG1 inhibition for FSHD, primary screen (AID 1084). Conditions: FRG1 promoter luciferase, higher = more signal, called active from +8 up or from −8 down.
A short description of experiment [9]: small molecules captured by biotinylated probe aFST – biochemical, small-molecule microarray, fluorescence 635/667, stem cell growth factor project, primary screen (AID 1086).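 Note: score merges 667 nm fluorescence with signal-to-noise of each printed compound spot.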 Conditions: higher = more signal.
Experiment [10] is described as follows: binders of probe aHhip on microarray, primary screen, stem cell growth factor project, biochemical, small-molecule microarray, fluorescence 635/667 (AID 1087).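 Note: score merges spot fluorescence at 667nm with spot signal to noise ratio.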 To be noted: higher = more signal.
The test system of experiment [11] is PRMT1 (protein arginine N-methyltransferase 1). Kind of experiment: small molecules binding arginine methyltransferase PRMT1 – biochemical, small-molecule microarray, 635 nm fluorescence, primary screen (AID 1088).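 Note: binding of Prmt1 protein to compounds spotted on small-molecule microarray slides.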 To be noted: higher = more signal.
A short description of experiment [12]: growth effects on S. cerevisiae YJM789 – YJM789 clinical isolate, OD600, 24 h, basal, primary screen (AID 1089).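 Note: growth of clinical yeast isolate S. cerevisiae YJM 789 seeded 1000 cells per well; test concentration not given here.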 To be noted: higher = more signal, called active from +8 up or from −8 down.
Experiment [13] can be described thus: S. pombe growth modifiers, basal conditions – strain 972, OD600, 24 h, no modulator, primary screen (AID 1090).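 Note: basal condition with compound alone and no growth modifier present; test concentration not given here.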 Conditions: S. pombe 972 growth, higher = more signal, called active from +8 up or from −8 down.
The nature of experiment [14]: budding yeast growth modifiers under rapamycin – strain BY4716, OD600, 96 h, primary screen (AID 1091). Note: test concentration not given here. To be noted: S. cerevisiae BY4716 + rapamycin, higher = more signal, called active from +8 up or from −8 down.
For experiment [15], the target named is Torsin-1A-interacting protein 2 (Homo sapiens) (UniProt Q8NFQ8). Kind of experiment: small molecules binding lysate-expressed LULL1 – cell lysate, human LULL1 lysate, 635/667 nm fluorescence, primary screen (AID 1092).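 Note: probe is lysate of COS7 cells overexpressing human LULL1; score merges per-feature 667 nm fluorescence with signal-to-noise.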 Conditions: small-molecule microarray, hLULL1 lysate binding, 635 nm fluorescence; higher = more signal.
The nature of experiment [16]: optical density change of DRC41 E. coli – strain DRC41, OD650, 24 h, E. coli filamentation project, primary screen (AID 1093).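 Note: MC1000 strain lacking acrAB efflux and sulA so SOS filamentation is blocked; test concentration not given here.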 Conditions: E. coli DRC41 growth, higher = more signal, called active from +8 up or from −8 down.
Experiment [17] can be described thus: probe aLefty2 binding to arrayed compounds – biochemical, biotinylated probe, 635/667 nm fluorescence, primary screen (AID 1094).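 Note: score merges spot fluorescence near 667 nm with spot signal-to-noise ratio.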 Conditions: small-molecule microarray, higher = more signal.
Experiment [18] deals with Noggin (protein binding on small-molecule microarray). In words: small molecules binding Noggin protein – biochemical, 635/667 nm fluorescence, primary screen (AID 1095).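 Note: score merges 667 nm feature fluorescence with signal to noise over triplicate slides.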 To be noted: 635 nm fluorescence, higher = more signal.
In experiment [19] the target is Neurogenic locus notch homolog protein 3 (Homo sapiens) (UniProt Q9UM47). Kind of experiment: small molecules binding NOTCH3 protein – biochemical, 635/667 nm fluorescence, primary screen (AID 1096). Conditions: small-molecule microarray, 635 nm fluorescence, higher = more signal.
Experiment [20] can be described thus: probe aEGFR binding to arrayed compounds – biochemical, biotinylated probe, 635/667 nm fluorescence, primary screen (AID 1097).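 Note: probe is a biotinylated anti-EGFR antibody binding compounds printed on slides; score combines fluorescence near 667 nm and signal to noise of each spot.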 To be noted: small-molecule microarray, higher = more signal.

Activity calls are given as the source filed them.

Torsin-1A-interacting protein 2 (Homo sapiens), sequence (Q8NFQ8 whole entry, looked up): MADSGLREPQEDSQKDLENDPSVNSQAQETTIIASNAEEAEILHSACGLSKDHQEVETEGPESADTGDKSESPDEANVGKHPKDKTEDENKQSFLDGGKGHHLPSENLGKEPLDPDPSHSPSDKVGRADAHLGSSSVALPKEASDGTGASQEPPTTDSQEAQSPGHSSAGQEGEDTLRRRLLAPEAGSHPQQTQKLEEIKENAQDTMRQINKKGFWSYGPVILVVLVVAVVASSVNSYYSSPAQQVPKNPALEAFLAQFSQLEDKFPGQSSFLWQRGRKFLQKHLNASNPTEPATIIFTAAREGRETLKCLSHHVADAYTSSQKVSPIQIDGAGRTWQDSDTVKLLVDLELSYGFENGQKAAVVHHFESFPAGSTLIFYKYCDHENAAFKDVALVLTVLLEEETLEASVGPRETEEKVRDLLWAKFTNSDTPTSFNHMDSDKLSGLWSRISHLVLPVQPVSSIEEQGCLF
Pro-neuregulin-1, membrane-bound isoform (Homo sapiens), sequence (Q02297 whole entry, looked up, the tested form may be a part, canonical isoform): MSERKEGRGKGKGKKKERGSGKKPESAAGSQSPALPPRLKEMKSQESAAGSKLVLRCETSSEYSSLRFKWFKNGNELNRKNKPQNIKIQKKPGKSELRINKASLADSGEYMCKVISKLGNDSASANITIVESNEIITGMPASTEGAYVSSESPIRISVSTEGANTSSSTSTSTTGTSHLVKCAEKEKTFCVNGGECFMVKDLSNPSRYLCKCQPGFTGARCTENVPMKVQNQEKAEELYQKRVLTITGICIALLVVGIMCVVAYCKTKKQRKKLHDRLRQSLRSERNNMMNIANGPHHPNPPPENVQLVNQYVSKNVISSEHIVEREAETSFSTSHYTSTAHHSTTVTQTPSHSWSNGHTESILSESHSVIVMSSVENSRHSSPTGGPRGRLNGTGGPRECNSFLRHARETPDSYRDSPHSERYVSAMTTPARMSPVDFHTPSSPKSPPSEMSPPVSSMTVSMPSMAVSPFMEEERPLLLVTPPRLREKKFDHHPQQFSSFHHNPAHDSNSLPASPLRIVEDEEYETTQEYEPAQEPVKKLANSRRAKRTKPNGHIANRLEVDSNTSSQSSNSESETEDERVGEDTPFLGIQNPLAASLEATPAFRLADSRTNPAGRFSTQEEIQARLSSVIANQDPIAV
Neurogenic locus notch homolog protein 2 (Homo sapiens), sequence (Q04721 whole entry, looked up, canonical isoform): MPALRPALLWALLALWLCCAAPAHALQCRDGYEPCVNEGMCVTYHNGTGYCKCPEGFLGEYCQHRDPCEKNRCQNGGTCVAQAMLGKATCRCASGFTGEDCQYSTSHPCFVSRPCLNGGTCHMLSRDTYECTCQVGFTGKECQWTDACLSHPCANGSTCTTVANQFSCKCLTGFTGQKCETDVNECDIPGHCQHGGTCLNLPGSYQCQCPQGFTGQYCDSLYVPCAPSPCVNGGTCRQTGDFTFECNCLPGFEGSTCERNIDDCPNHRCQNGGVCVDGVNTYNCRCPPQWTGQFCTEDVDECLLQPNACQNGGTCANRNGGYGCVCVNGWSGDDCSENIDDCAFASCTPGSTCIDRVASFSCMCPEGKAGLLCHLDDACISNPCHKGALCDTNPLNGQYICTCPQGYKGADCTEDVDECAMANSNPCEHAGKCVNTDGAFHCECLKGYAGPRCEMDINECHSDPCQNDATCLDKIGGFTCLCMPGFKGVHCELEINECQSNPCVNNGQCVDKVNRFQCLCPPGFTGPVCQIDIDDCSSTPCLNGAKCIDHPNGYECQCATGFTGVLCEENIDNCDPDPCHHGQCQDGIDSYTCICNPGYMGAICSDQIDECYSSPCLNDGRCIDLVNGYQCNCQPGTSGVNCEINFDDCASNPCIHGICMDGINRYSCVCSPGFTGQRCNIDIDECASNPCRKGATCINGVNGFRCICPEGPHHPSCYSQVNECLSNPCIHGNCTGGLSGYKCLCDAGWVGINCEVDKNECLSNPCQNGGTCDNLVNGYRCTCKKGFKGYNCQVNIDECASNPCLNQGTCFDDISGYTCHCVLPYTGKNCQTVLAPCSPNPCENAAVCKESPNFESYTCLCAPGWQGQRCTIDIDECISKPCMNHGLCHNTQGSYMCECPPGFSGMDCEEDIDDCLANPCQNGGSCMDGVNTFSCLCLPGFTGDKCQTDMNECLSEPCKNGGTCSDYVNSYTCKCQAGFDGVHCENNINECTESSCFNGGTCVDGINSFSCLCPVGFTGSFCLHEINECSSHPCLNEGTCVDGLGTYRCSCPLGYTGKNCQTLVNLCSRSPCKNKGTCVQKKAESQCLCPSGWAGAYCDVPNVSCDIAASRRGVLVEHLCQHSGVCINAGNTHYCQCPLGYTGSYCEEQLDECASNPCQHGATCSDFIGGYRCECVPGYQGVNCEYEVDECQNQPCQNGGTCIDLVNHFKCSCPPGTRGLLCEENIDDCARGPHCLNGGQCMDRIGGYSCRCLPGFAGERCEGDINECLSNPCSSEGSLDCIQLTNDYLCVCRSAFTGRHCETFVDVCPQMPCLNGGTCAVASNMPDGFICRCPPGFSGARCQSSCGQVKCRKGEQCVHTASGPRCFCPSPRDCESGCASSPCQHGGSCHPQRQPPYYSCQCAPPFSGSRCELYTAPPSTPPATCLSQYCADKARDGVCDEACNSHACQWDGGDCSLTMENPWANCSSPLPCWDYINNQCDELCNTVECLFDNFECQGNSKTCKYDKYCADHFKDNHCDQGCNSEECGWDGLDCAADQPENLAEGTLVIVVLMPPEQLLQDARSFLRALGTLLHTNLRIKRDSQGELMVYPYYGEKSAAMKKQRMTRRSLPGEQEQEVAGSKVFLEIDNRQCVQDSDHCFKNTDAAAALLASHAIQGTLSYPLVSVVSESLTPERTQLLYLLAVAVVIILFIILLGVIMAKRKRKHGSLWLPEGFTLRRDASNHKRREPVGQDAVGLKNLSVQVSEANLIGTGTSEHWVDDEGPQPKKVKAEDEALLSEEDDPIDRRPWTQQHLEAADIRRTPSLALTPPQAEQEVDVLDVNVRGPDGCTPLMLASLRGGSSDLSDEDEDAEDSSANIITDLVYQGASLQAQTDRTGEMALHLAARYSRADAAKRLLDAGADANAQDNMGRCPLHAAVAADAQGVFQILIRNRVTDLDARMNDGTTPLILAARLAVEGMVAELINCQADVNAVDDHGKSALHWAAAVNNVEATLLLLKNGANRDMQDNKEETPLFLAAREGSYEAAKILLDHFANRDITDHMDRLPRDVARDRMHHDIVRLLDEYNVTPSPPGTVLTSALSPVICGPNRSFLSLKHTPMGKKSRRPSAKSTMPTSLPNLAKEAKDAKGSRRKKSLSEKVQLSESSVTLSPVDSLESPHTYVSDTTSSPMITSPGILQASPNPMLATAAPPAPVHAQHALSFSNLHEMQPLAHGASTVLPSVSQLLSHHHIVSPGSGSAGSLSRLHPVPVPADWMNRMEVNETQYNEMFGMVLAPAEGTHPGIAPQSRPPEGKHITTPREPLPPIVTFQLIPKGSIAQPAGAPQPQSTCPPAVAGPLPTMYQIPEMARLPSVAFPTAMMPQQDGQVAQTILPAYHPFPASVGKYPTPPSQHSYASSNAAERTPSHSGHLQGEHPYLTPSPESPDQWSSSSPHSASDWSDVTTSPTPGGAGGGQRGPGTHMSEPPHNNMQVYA

As to `COC(=O)[C@@]1(Cc2ccc(F)cc2)[C@H]2c3cc(C(=O)N(C)C)n(Cc4ccc(Cl)c(C(F)(F)F)c4)c3C[C@H]2CN1C(=O)c1ccccc1`, the composite z-score in experiment [1] was 1.15; in experiment [2] it was 1.65; in experiment [3], -0.0355; in experiment [4] it was 0.215; in [5], 1.74; in [6], 1.83. For the same molecule, the composite z-score is 1.31 in experiment [7]; 1.71 in experiment [9]; -0.0296 in experiment [10]; 1.31 in experiment [11]; 3.62 in experiment [15]; 0.395 in experiment [17]. Further, the composite z-score in experiment [18] is -0.602; in experiment [19], 1.02; in [20], 0.231. Further, the z-score in [8] is 1.3 (inactive); in experiment [12], 0.44 (inactive); in experiment [13], 1.29 (inactive); in experiment [14], 1.69 (inactive); in experiment [16] it was -0.824 (inactive).
Turning to `C=C(COC)C(=O)CC[C@@H](OC(C)=O)c1ccc(CO)o1`, the composite z-score is -0.263 in [1]; 0.0091 in experiment [2]; -0.147 in experiment [3]; 0.764 in experiment [4]; -0.102 in experiment [5]; -0.0949 in experiment [6]. The composite z-score in [7] was 0.611; in experiment [9], 0.316; in [10], 0.142; in [11], 1.43; in experiment [15], -0.0809; in experiment [17], -0.117. For the same molecule, the composite z-score was 1.11 in [18], 0.612 in experiment [19] and -0.0463 in experiment [20]. In addition, the z-score in [8] was 0.632 (inactive); in experiment [12] it was -1.22 (inactive); in experiment [13], -0.198 (inactive); in experiment [14], -0.22 (inactive); in experiment [16], 0.433 (inactive).
For `C=C(CCCC)C(=O)CC[C@@H](OC(=O)c1ccccc1-c1ccccc1C(=O)O)c1ccc(OCCO)cc1`, the composite z-score in [1] was -0.281; in experiment [2], 0.358; in [3], -0.128; in experiment [4], 0.826; in [5] it was -0.278; in experiment [6] it was 0.529. Further, the composite z-score in experiment [7] was 0.562; in [9] it was 0.135; in experiment [10], 0.011; in [11], 1.53; in experiment [15], 0.259; in [17], -0.0272. Further, the composite z-score in [18] is 0.931; in experiment [19], 0.462; in [20] it was -0.0767. Moreover, the z-score in experiment [8] is -0.109 (inactive); in [12], -0.848 (inactive); in experiment [13], -1.57 (inactive); in experiment [14], -1.2 (inactive); in experiment [16], 0.502 (inactive).
Regarding `CN(C)CCCC[C@@H]1NC(=O)[C@H]2C[C@@H](C(=O)NCCCCCCN)[C@@H](c3ccc(O)cc3)N2C1=O`, the composite z-score in experiment [1] was 1.89; in experiment [2], 1.03; in experiment [3], 0.128; in experiment [4], 0.935; in experiment [5], 1.37; in [6] it was 1.79. In addition, the composite z-score stood at 1.1 in experiment [7]; 1.52 in [9]; 1.09 in [10]; 1.57 in [11]; 3.08 in experiment [15]; 1.14 in [17]. The composite z-score is 1.84 in [18], 1.15 in [19] and 0.566 in [20]. For the same molecule, the z-score in [8] is 0.511 (inactive); in experiment [12], 0.307 (inactive); in experiment [13], -0.235 (inactive); in experiment [14] it was -0.447 (inactive); in experiment [16], 0.278 (inactive).
On to `COC(=O)C(CC#Cc1ccc2c(c1)[C@]1(C(=O)N2)[C@H](c2ccc(OCCO)cc2)N2[C@H](c3ccccc3)[C@H](c3ccccc3)OC(=O)[C@H]2[C@@H]1C(=O)Nc1nc2ccccc2s1)C(=O)OC`, for which the composite z-score is -0.319 in experiment [1]; -0.164 in [2]; 0.0519 in experiment [3]; 0.465 in experiment [4]; 1.03 in experiment [5]; 1.36 in [6]. For the same molecule, the composite z-score is 1.19 in [7]; 0.582 in experiment [9]; 0.0156 in [10]; 1.58 in experiment [11]; 2.45 in experiment [15]; -0.175 in experiment [17]. Besides, the figures for the composite z-score in [18], in experiment [19] and in [20] were 1.41, 1.09 and 0.0562, respectively. For the same molecule, the z-score was 2.62 (inactive) in [8]; 2.63 (inactive) in experiment [12]; 2.22 (inactive) in experiment [13]; 3.14 (inactive) in experiment [14]; 2.13 (inactive) in experiment [16].
